{"source": "PubChem BioAssay (EPA / NIEHS)", "key": {"[1]": {"test_system": "rabbit Platelet Activating Factor Receptor (PAF), gene 100354046", "assay": "NVS_GPCR_rabPAF: NovaScreen (NVS) G Protein-Coupled Receptor Assay for rabbit Platelet Activating Factor Receptor (PAF) (AID 2283287)", "outline": "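Rabbit platelet membrane preparation; radioligand displacement read by filter-based scintillation counting 1 h after dosing, loss of signal versus DMSO. Primary screen in duplicate at 25 uM, actives followed up in concentration series.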"}, "[2]": {"biological_target": "Muscarinic acetylcholine receptor M3 (Homo sapiens) (UniProt P20309)", "sequence (P20309 whole entry, looked up)": "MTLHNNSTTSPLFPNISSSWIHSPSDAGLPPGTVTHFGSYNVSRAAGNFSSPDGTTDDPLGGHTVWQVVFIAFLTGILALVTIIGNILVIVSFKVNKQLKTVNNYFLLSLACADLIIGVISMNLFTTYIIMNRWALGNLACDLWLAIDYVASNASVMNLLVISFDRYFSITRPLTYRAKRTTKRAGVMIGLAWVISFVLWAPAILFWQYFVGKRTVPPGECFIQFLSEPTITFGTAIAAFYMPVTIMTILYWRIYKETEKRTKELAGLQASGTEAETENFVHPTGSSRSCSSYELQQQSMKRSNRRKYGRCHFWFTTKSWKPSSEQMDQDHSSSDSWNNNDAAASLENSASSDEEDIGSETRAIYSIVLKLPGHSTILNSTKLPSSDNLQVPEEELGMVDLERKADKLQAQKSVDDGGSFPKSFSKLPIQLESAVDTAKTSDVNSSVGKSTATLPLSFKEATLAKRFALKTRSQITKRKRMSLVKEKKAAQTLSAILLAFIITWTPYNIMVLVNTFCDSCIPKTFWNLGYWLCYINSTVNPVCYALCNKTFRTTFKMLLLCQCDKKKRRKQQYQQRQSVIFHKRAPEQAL", "assay": "NVS_GPCR_hM3: NovaScreen (NVS) G Protein-Coupled Receptor Assay for human Muscarinic, M3 Receptor (AID 2283272)", "outline": "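Radioligand displacement binding on human M3 receptor in CHO-derived membranes, 1 h incubation, filter-based scintillation counting. Primary screen in duplicate at 25 uM; actives followed up in concentration series; loss of signal versus DMSO.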"}, "[3]": {"biological_target": "Muscarinic acetylcholine receptor M2 (Homo sapiens) (UniProt P08172)", "sequence (P08172 whole entry, looked up)": "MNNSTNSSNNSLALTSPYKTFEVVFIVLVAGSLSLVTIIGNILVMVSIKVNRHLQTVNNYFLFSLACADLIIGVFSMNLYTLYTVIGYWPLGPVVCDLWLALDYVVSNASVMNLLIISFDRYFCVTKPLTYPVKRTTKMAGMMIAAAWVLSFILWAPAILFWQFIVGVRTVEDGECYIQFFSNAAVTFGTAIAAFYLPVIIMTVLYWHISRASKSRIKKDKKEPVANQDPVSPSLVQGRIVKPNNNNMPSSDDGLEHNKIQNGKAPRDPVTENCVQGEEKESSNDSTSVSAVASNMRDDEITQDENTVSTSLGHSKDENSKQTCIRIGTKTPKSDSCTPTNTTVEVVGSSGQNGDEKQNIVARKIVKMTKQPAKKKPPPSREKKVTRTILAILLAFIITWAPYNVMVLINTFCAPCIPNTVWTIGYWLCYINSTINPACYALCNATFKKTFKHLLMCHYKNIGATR", "assay": "NVS_GPCR_hM2: NovaScreen (NVS) G Protein-Coupled Receptor Assay for human Muscarinic, M2 Receptor (AID 2283273)", "outline": "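Cell-free radioligand binding using membranes from CHO cells expressing the receptor; filter-based scintillation counting after 1 hour of compound exposure. Loss of specific binding relative to DMSO baseline; primary screen at 25 uM in duplicate, actives then run in concentration series.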"}, "[4]": {"biological_target": "human Muscarinic, M4 Receptor, CHRM4 (gene 1132) (UniProt P08173)", "assay": "NVS_GPCR_hM4: NovaScreen (NVS) G Protein-Coupled Receptor Assay for human Muscarinic, M4 Receptor (AID 2283274)", "outline": "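Cell-free radioligand displacement using CHO-derived human M4 receptor protein, 1 h after dosing; bound radioactivity by filtration and scintillation counting. Primary screen single 25 uM duplicate, actives followed in concentration series.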"}, "[5]": {"biological_target": "human Neurokinin, NK2 Receptor, TACR2 (gene 6865) (UniProt P21452)", "sequence (P21452 whole entry, looked up)": "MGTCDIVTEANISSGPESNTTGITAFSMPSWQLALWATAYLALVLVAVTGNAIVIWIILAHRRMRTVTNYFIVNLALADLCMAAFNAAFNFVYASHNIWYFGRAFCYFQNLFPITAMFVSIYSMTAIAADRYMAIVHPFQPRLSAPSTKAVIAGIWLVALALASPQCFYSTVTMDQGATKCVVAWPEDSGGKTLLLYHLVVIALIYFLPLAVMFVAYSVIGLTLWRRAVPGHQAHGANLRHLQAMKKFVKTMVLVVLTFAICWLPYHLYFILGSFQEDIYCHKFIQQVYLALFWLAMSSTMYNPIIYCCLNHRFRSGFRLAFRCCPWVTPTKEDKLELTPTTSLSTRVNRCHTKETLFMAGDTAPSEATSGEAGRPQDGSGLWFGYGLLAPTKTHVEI", "assay": "NVS_GPCR_hNK2: NovaScreen (NVS) G Protein-Coupled Receptor Assay for human Neurokinin, NK2 Receptor (AID 2283278)", "outline": "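Cell-free radioligand binding using receptor protein extracted from CHO cells; readings taken 4 hours after chemical dosing by filter-based scintillation counting. Primary screen ran single concentration (25 uM) in duplicate; actives followed up in concentration series, loss-of-signal versus DMSO baseline.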"}, "[6]": {"biological_target": "human Opioid Receptor Delta 1 (Opiate D1), OPRD1 (gene 4985) (UniProt P41143)", "sequence (P41143 whole entry, looked up)": "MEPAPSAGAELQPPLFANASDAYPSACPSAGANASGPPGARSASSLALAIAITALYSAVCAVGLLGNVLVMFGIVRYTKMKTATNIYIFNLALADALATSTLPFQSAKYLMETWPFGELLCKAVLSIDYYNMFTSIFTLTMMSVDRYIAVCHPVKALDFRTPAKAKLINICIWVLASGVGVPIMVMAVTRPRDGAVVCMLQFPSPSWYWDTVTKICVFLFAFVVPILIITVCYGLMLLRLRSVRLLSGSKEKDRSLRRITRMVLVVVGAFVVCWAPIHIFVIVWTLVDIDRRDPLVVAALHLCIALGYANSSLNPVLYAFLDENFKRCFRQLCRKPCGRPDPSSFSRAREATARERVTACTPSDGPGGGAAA", "assay": "NVS_GPCR_hOpiate_D1: NovaScreen (NVS) G Protein-Coupled Receptor Assay for human Opioid Receptor Delta 1 (Opiate D1) (AID 2283280)", "outline": "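Radioligand displacement on membranes from CHO cells expressing the receptor, read by filter scintillation counting 1 h after dosing. Duplicate single-point screen at 25 uM, then concentration series for actives; loss of signal versus DMSO.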"}, "[7]": {"biological_target": "rat Adrenergic, Alpha 1, Non-selective Receptor (Adra1), Adra1a (gene 29412) (UniProt P43140)", "sequence (P43140 whole entry, looked up)": "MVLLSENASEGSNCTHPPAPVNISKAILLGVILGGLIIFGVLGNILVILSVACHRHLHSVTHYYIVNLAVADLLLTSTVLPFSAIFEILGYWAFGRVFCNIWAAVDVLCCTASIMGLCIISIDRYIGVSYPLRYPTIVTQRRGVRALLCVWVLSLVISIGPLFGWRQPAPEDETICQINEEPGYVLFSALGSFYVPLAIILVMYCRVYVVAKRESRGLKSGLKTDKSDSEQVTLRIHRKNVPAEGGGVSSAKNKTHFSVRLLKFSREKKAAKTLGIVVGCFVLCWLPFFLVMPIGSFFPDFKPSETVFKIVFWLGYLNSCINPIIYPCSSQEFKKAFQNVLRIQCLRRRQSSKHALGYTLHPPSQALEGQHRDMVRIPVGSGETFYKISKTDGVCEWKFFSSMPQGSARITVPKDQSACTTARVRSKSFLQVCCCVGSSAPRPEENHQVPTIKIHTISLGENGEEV", "assay": "NVS_GPCR_rAdra1_NonSelective: NovaScreen (NVS) G Protein-Coupled Receptor Assay for rat Adrenergic, Alpha 1, Non-selective Receptor (Adra1) (AID 2283289)", "outline": "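Rat forebrain membranes; radioligand displacement read by filter-based scintillation counting 1 h after dosing. Primary screen in duplicate at 25 uM; hits (e.g. ≥30% inhibition) rerun as concentration–response to 50 uM max. Fitted versus DMSO.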"}, "[8]": {"biological_target": "human Opioid Receptor Mu (Opiate Mu), OPRM1 (gene 4988) (UniProt P35372)", "sequence (P35372 whole entry, looked up)": "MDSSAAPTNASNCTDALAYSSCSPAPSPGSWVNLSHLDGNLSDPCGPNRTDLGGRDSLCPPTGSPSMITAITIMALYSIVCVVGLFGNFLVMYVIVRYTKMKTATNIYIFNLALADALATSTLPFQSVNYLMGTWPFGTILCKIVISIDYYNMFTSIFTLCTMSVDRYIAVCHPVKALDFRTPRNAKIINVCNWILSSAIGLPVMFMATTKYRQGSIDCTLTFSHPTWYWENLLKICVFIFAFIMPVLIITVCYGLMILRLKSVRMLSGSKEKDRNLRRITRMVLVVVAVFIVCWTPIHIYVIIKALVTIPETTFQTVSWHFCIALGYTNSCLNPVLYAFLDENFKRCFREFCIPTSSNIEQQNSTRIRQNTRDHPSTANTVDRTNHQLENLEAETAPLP", "assay": "NVS_GPCR_hOpiate_mu: NovaScreen (NVS) G Protein-Coupled Receptor Assay for human Opioid Receptor Mu (Opiate Mu) (AID 2283290);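 further: hits lower bound tracer signal versus DMSO meaning displacement of the ligand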", "outline": "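Primary screen in duplicate at 25 uM, with actives followed in concentration series. CHO-derived receptor membranes, cell-free; bound radioligand read by scintillation counting after filtration at 2.5 h, decrease scored against DMSO.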"}, "[9]": {"biological_target": "guinea pig Serotonin, 5-Hydroxytryptamine Receptor 4 (5HT4), HTR4 (gene 100135548) (UniProt O70528)", "sequence (O70528 whole entry, looked up)": "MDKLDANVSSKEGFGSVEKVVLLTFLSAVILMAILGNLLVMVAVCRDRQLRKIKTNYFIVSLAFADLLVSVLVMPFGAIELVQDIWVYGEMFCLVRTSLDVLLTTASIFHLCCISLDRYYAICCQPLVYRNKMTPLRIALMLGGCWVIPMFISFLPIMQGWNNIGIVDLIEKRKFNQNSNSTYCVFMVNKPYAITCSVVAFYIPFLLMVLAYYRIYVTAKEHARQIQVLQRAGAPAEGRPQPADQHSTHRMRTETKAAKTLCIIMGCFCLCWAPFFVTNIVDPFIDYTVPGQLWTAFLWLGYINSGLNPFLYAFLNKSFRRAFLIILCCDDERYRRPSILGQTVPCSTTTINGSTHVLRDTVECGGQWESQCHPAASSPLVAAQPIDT", "assay": "NVS_GPCR_g5HT4: NovaScreen (NVS) G Protein-Coupled Receptor Assay for guinea pig Serotonin, 5-Hydroxytryptamine Receptor 4 (5HT4) (AID 2283294)", "outline": "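Guinea pig striatal membranes; radioligand competitive displacement, filtration and scintillation counting after 1 h. Primary screen in duplicate at 25 uM; actives then tested in concentration series; loss of binding signal fitted relative to DMSO.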"}, "[10]": {"biological_target": "human Vasopressin 1A Receptor (V1A), AVPR1A (gene 552) (UniProt P37288)", "assay": "NVS_GPCR_hV1A: NovaScreen (NVS) G Protein-Coupled Receptor Assay for human Vasopressin 1A Receptor (V1A) (AID 2283284)", "outline": "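Cell-free radioligand displacement on human platelet preparations, 1.5 h incubation, filter-based scintillation counting. Chemicals first tested in duplicate at 25 uM; actives then run in concentration-response up to 50 uM, loss of signal fitted against DMSO.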"}, "[11]": {"biological_target": "rat Serotonin, 5-Hydroxytryptamine Receptor 1 (5HT1), Non-Selective Binding, Htr1a (gene 24473) (UniProt P19327)", "assay": "NVS_GPCR_r5HT1_NonSelective: NovaScreen (NVS) G Protein-Coupled Receptor Assay for rat Serotonin, 5-Hydroxytryptamine Receptor 1 (5HT1), Non-Selective Binding (AID 2283286)", "outline": "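Rat cortical membranes, radioligand displacement, 1 h incubation, read by filter scintillation. Primary screen in duplicate at 25 uM. Hits (e.g. ≥30% inhibition) went to concentration-response up to 50 uM, fitted as loss of binding versus DMSO.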"}, "[12]": {"biological_target": "guinea pig Bradykinin Receptor B2 (BK2), BDKRB2 (gene 100135486) (UniProt O70526)", "sequence (O70526 whole entry, looked up)": "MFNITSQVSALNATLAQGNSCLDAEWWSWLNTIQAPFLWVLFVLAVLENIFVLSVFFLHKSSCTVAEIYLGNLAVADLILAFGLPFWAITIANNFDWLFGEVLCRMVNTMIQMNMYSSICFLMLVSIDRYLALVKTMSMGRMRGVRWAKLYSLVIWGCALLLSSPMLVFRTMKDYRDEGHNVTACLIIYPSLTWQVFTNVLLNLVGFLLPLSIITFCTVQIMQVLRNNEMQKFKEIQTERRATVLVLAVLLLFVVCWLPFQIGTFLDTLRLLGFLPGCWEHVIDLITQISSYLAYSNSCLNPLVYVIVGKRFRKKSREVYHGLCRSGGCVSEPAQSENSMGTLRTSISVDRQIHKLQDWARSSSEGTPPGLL", "assay": "NVS_GPCR_gBK2: NovaScreen (NVS) G Protein-Coupled Receptor Assay for guinea pig Bradykinin Receptor B2 (BK2) (AID 2283292)", "outline": "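Radioligand displacement on guinea pig ileum membranes for 1 h, read by filter-based scintillation counting; loss of signal relative to DMSO. Compounds were screened in duplicate at 25 uM, and those passing the threshold were retested in concentration-response up to 50 uM.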"}, "[13]": {"biological_target": "human Thromboxane A2 Receptor (TXA2), TBXA2R (gene 6915) (UniProt P21731)", "sequence (P21731 whole entry, looked up)": "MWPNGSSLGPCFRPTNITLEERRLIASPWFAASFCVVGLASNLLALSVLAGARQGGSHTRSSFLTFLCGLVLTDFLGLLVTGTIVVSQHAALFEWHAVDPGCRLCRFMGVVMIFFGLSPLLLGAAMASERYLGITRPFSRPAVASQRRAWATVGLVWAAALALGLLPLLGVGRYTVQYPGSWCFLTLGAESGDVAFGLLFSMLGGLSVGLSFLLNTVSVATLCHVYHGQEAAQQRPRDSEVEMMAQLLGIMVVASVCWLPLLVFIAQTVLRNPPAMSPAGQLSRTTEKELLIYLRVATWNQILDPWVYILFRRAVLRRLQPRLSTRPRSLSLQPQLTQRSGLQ", "assay": "NVS_GPCR_hTXA2: NovaScreen (NVS) G Protein-Coupled Receptor Assay for human Thromboxane A2 Receptor (TXA2) (AID 2283282)", "outline": "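Screening ran at 25 uM in duplicate, with concentration series for confirmed actives. Each test measures radioligand binding to human platelet protein after 1 h, cell-free, using filter-based scintillation detection of signal loss relative to DMSO.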"}, "[14]": {"biological_target": "human Neurotensin Receptor (NTS), NTSR1 (gene 4923) (UniProt P30989)", "sequence (P30989 whole entry, looked up)": "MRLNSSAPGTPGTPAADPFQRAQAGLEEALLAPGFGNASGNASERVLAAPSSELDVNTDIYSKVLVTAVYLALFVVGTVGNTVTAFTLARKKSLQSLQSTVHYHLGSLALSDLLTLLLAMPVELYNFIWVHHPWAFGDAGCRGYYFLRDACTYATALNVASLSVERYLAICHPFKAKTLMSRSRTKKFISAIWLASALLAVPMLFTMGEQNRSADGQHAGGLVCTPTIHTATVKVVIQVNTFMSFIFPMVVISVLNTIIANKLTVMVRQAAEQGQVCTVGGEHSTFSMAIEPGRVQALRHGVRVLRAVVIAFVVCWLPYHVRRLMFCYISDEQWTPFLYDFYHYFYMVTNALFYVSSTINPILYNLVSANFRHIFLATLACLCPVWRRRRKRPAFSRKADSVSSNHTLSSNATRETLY", "assay": "NVS_GPCR_hNTS: NovaScreen (NVS) G Protein-Coupled Receptor Assay for human Neurotensin Receptor (NTS) (AID 2283279)", "outline": "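Radioligand displacement on human NTSR1 protein from CHO cells, cell-free, 1 h, filter-based scintillation counting. Primary screen at 25 uM in duplicate; hits rerun in concentration-response up to 50 uM.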"}, "[15]": {"biological_target": "Neuropeptide Y receptor type 2 (Homo sapiens) (UniProt P49146)", "assay": "NVS_GPCR_hNPY2: NovaScreen (NVS) G Protein-Coupled Receptor Assay for human Neuropeptide Receptor Y2 (NPY2) (AID 2283277)", "outline": "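Radioligand binding on membranes extracted from SK-N-MC cells, cell-free, read 1 h after dosing by filter-based scintillation counting. Loss of signal vs DMSO. Primary screen in duplicate at 25 uM; actives followed up in concentration-response up to 50 uM.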"}, "[16]": {"test_system": "5-hydroxytryptamine receptor 2C (pig)", "assay": "NVS_GPCR_p5HT2C: NovaScreen (NVS) G Protein-Coupled Receptor Assay for pig Serotonin, 5-Hydroxytryptamine Receptor 2C (5HT2C) (AID 2283288)", "outline": "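Pig choroid plexus membranes; radioligand competitive binding, filter-based scintillation counting, read 1 h after dosing. Primary screen in duplicate at 25 uM; actives then run as concentration series; loss of signal versus DMSO baseline.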"}, "[17]": {"biological_target": "mouse Cholecystokinin, CCK2 Receptor (CCKB), Cckbr (gene 12426) (UniProt P56481)", "sequence (P56481 whole entry, looked up)": "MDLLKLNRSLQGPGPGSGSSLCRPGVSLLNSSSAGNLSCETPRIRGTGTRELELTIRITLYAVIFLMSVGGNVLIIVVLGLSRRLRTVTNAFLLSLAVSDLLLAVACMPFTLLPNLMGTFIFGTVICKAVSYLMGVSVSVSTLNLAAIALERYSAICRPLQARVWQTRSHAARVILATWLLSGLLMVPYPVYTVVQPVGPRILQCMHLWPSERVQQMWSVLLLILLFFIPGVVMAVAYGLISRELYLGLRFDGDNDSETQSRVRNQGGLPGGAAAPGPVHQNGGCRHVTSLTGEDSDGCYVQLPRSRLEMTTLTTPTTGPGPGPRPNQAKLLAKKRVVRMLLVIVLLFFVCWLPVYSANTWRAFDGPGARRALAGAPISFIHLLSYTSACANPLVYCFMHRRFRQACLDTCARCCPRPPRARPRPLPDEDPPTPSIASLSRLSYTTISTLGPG", "assay": "NVS_GPCR_mCKKBCentral: NovaScreen (NVS) G Protein-Coupled Receptor Assay for mouse Cholecystokinin, CCK2 Receptor (CCKB) (AID 2283293)", "outline": "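Radioligand displacement binding on mouse forebrain membranes, 2 h exposure, filter-based scintillation counting. Primary screen in duplicate at 25 uM; actives (e.g. ≥30% inhibition) retested in concentration-response up to 50 uM; loss of binding signal relative to DMSO.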"}}, "note": "“And” between values parts separate entries of the source, which are not always exact repeats. Identical values can stand only once. Results filed as inconclusive are left out. Some compounds were tested as several samples or in several runs, with calls that do not always agree. The source made the active and inactive calls. How the source made its calls: active means hit-call score of the fitted dose curve at least 0.9, where 1 is the maximum; inconclusive means response in the unintended direction; inactive means score below 0.9."}
{"smiles": "COC(=O)c1c(Cl)nn(C)c1S(=O)(=O)NC(=O)Nc1nc(OC)cc(OC)n1", "values": [{"measurement": "outcome", "setting": "[1]", "result": "inactive"}]}
{"smiles": "Oc1ccc(C(c2ccc(O)cc2)C(Cl)(Cl)Cl)cc1", "values": [{"measurement": "outcome", "setting": "[2]", "result": "inactive"}, {"measurement": "AC50", "setting": "[3]", "result": "4.96 µM (active)"}, {"measurement": "AC50", "setting": "[4]", "result": "6.62 µM (active)"}, {"measurement": "outcome", "setting": "[5]", "result": "inactive"}, {"measurement": "AC50", "setting": "[6]", "result": "5.12 µM (active)"}, {"measurement": "outcome", "setting": "[7]", "result": "inactive"}, {"measurement": "AC50", "setting": "[8]", "result": "3.58 µM (active)"}, {"measurement": "AC50", "setting": "[9]", "result": "2.7 µM (active)"}]}
{"smiles": "S=C(S)NCCNC(=S)S.[Mn+2].[S-]C([S-])=NCCN=C([S-])[S-].[Zn+2]", "values": [{"measurement": "outcome", "setting": "[3]", "result": "inactive"}, {"measurement": "AC50", "setting": "[5]", "result": "117 nM (active) and 135 nM (active) and 170 nM (active)"}, {"measurement": "outcome", "setting": "[6]", "result": "inactive"}, {"measurement": "outcome", "setting": "[10]", "result": "inactive"}, {"measurement": "outcome", "setting": "[11]", "result": "inactive"}, {"measurement": "outcome", "setting": "[1]", "result": "inactive"}, {"measurement": "AC50", "setting": "[8]", "result": "154 nM (active) and 3.46 µM (active) and 9.37 µM (active)"}, {"measurement": "outcome", "setting": "[8]", "result": "inactive"}, {"measurement": "AC50", "setting": "[12]", "result": "9.72 µM (active) and 9.3 µM (active) and 26.6 µM (active)"}, {"measurement": "AC50", "setting": "[9]", "result": "31.1 µM (active)"}, {"measurement": "outcome", "setting": "[9]", "result": "inactive"}]}
{"smiles": "CN(C)C(=O)Nc1ccc(Cl)c(Cl)c1", "values": [{"measurement": "AC50", "setting": "[13]", "result": "9.69 µM (active)"}]}
{"smiles": "CCCCC(CC)CN1C(=O)C2C3C=CC(C3)C2C1=O", "note": "(configuration not stated)", "values": [{"measurement": "AC50", "setting": "[2]", "result": "8.81 µM (active)"}, {"measurement": "outcome", "setting": "[3]", "result": "inactive"}]}
{"smiles": "c1ccc2[nH]c(-c3cscn3)nc2c1", "values": [{"measurement": "outcome", "setting": "[14]", "result": "inactive"}]}
{"smiles": "CCCN(CCC)c1c([N+](=O)[O-])cc(C(F)(F)F)c(N)c1[N+](=O)[O-]", "values": [{"measurement": "outcome", "setting": "[14]", "result": "inactive"}]}
{"smiles": "CCC(O)=C1C(=O)CC(C(=O)O)CC1=O", "note": "(configuration not stated)", "values": [{"measurement": "outcome", "setting": "[1]", "result": "inactive"}]}
{"smiles": "CC(C)(c1ccc(O)cc1)c1ccc(O)cc1", "values": [{"measurement": "outcome", "setting": "[15]", "result": "inactive"}, {"measurement": "AC50", "setting": "[6]", "result": "11.2 µM (active)"}, {"measurement": "AC50", "setting": "[13]", "result": "10.3 µM (active) and 5.04 µM (active)"}, {"measurement": "outcome", "setting": "[13]", "result": "inactive"}, {"measurement": "AC50", "setting": "[16]", "result": "18.6 µM (active) and 19 µM (active)"}, {"measurement": "AC50", "setting": "[8]", "result": "15.3 µM (active) [middle of 4 runs]"}, {"measurement": "outcome", "setting": "[8]", "result": "inactive"}, {"measurement": "AC50", "setting": "[17]", "result": "31.2 µM (active) and 19.2 µM (active) and 16.3 µM (active)"}, {"measurement": "AC50", "setting": "[9]", "result": "10.4 µM (active) and 24.2 µM (active) and 15.1 µM (active)"}]}
{"smiles": "CCCOC(=O)NCCCN(C)C", "values": [{"measurement": "outcome", "setting": "[3]", "result": "inactive"}]}
{"smiles": "COC(=O)c1ccccc1C(=O)O", "values": [{"measurement": "outcome", "setting": "[14]", "result": "inactive"}]}
